# Source: PubChem BioAssay AID1159580 (chemical genetic matrix, 2015)
# In all, about 5,500 compounds went through this assay and about 2,000 (36%) were called active. Another 18% or so got no clear call; they are omitted. The list shows a part of the results. Unmarked numbers belong to inactive results. Rule as the data show it: active = normalized growth mostly below about 0.91 (no sharp cut-off); inconclusive = no clear call, values can overlap the other calls; inactive = mostly above about 0.92.
# Test: chemical genetic growth profiling, strain panel (AID 1159580);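 also: tested at 20 µM; growth read once vehicle control cultures reached saturation at 30 °C; 1 = growth at the plate median or of vehicle wells; lower values mean less growth of the strain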
# Conditions: growth OD
# [1] = S. cerevisiae deletion strains, locus YDL101C, strain DUN1, active compounds read low
# [2] = S. cerevisiae deletion strains, locus YHR030C, strain SLT2, active compounds read low
compound,measurement,setting,value
COc1cc2nc(-c3cccs3)oc(=O)c2cc1OC,normalized growth,"S. cerevisiae deletion strains, locus YAL013W, strain DEP1, active compounds read low",0.984
same,normalized growth,"S. cerevisiae deletion strains, locus YBR229C, strain ROT2, active compounds read low",0.984
same,normalized growth,[1],0.987
same,normalized growth,"S. cerevisiae deletion strains, locus YDR150W, strain NUM1, active compounds read low",0.908
same,normalized growth,"S. cerevisiae deletion strains, locus YEL061C, strain CIN8, active compounds read low",0.981
same,normalized growth,"S. cerevisiae deletion strains, locus YGR078C, strain PAC10, active compounds read low",0.987
same,normalized growth,"S. cerevisiae deletion strains, locus YGR229C, strain SMI1, active compounds read low",1
same,normalized growth,[2],0.864
same,normalized growth,"S. cerevisiae deletion strains, locus YHR087W, strain rtc3, active compounds read low",0.985
same,normalized growth,"S. cerevisiae deletion strains, locus YJL187C, strain SWE1, active compounds read low",0.999
same,normalized growth,"S. cerevisiae deletion strains, locus YJR043C, strain POL32, active compounds read low",0.978
same,normalized growth,"S. cerevisiae deletion strains, locus YJR075W, strain HOC1, active compounds read low",0.971
same,normalized growth,"S. cerevisiae deletion strains, locus YLR039C, strain RIC1, active compounds read low",0.999
same,normalized growth,"S. cerevisiae deletion strains, locus YLR058C, strain SHM2 (second series), active compounds read low",0.994
same,normalized growth,"S. cerevisiae deletion strains, locus YLR085C, strain ARP6, active compounds read low",0.936
same,normalized growth,"S. cerevisiae deletion strains, locus YLR262C, strain YPT6, active compounds read low",1.01
same,normalized growth,"S. cerevisiae deletion strains, locus YML094W, strain GIM5, active compounds read low",0.978
same,normalized growth,"S. cerevisiae deletion strains, locus YMR219W, strain ESC1, active compounds read low",0.994
same,normalized growth,"S. cerevisiae deletion strains, locus YMR263W, strain SAP30, active compounds read low",0.9
same,normalized growth,"S. cerevisiae deletion strains, locus YMR307W, strain GAS1, active compounds read low",0.945
same,normalized growth,"S. cerevisiae deletion strains, locus YNL153C, strain GIM3, active compounds read low",0.971
same,normalized growth,"S. cerevisiae deletion strains, locus YNL298W, strain CLA4 (second series), active compounds read low",0.993
same,normalized growth,"S. cerevisiae deletion strains, locus YNL322C, strain KRE1, active compounds read low",0.984
same,normalized growth,"S. cerevisiae deletion strains, locus YNR030W, strain Alg12, active compounds read low",0.983
same,normalized growth,"S. cerevisiae deletion strains, locus YPL055C, strain LGE1, active compounds read low",1.11
same,normalized growth,"S. cerevisiae deletion strains, locus YPL241C, strain CIN2, active compounds read low",0.976
same,normalized growth,"S. cerevisiae deletion strains, locus YPR135W, strain CTF4, active compounds read low",0.879
same,normalized growth,"S. cerevisiae strains, strain wild type, active compounds read low",1
Cc1ccc2nc(-c3ccc([N+](=O)[O-])o3)oc(=O)c2c1,normalized growth,"S. cerevisiae deletion strains, locus YAR019C, strain CDC15, active compounds read low",0.0888 (active)
same,normalized growth,"S. cerevisiae deletion strains, locus YBL105C, strain PKC1, active compounds read low",0.0913 (active)
same,normalized growth,"S. cerevisiae deletion strains, locus YBR135W, strain CKS1, active compounds read low",0.193 (active)
same,normalized growth,"S. cerevisiae deletion strains, locus YBR136W, strain MEC1, active compounds read low",0.181 (active)
same,normalized growth,"S. cerevisiae deletion strains, locus YBR160W, strain CDC28, active compounds read low",0.231 (active)
same,normalized growth,"S. cerevisiae deletion strains, locus YDL017W, strain CDC7, active compounds read low",0.259 (active)
same,normalized growth,"S. cerevisiae deletion strains, locus YDL028C, strain MPS1, active compounds read low",0.595 (active)
same,normalized growth,[1],0.162 (active)
same,normalized growth,"S. cerevisiae deletion strains, locus YDL214C, strain PRR2, active compounds read low",0.1 (active)
same,normalized growth,"S. cerevisiae deletion strains, locus YDR226W, strain ADK1, active compounds read low",0.361 (active)
same,normalized growth,"S. cerevisiae deletion strains, locus YDR477W, strain SNF1, active compounds read low",0.0976 (active)
same,normalized growth,"S. cerevisiae deletion strains, locus YER123W, strain YCK3, active compounds read low",0.14 (active)
same,normalized growth,"S. cerevisiae deletion strains, locus YER133W, strain GLC7, active compounds read low",0.116 (active)
same,normalized growth,"S. cerevisiae deletion strains, locus YFL009W, strain cdc4, active compounds read low",0.37 (active)
same,normalized growth,"S. cerevisiae deletion strains, locus YFL029C, strain CAK1, active compounds read low",0.124 (active)
same,normalized growth,"S. cerevisiae deletion strains, locus YFR019W, strain FAB1, active compounds read low",0.112 (active)
same,normalized growth,"S. cerevisiae deletion strains, locus YFR028C, strain CDC14, active compounds read low",0.149 (active)
same,normalized growth,"S. cerevisiae deletion strains, locus YGR040W, strain KSS1, active compounds read low",0.109 (active)
same,normalized growth,"S. cerevisiae deletion strains, locus YGR052W, strain FMP48, active compounds read low",0.112 (active)
same,normalized growth,"S. cerevisiae deletion strains, locus YGR092W, strain DBF2, active compounds read low",0.108 (active)
same,normalized growth,[2],0.141 (active)
same,normalized growth,"S. cerevisiae deletion strains, locus YHR079C, strain IRE1, active compounds read low",0.139 (active)
same,normalized growth,"S. cerevisiae deletion strains, locus YHR082C, strain KSP1, active compounds read low",0.131 (active)
same,normalized growth,"S. cerevisiae deletion strains, locus YHR205W, strain SCH9, active compounds read low",0.00195 (active)
same,normalized growth,"S. cerevisiae deletion strains, locus YIL147C, strain SLN1, active compounds read low",0.52 (active)
same,normalized growth,"S. cerevisiae deletion strains, locus YJL095W, strain BCK1, active compounds read low",0.121 (active)
same,normalized growth,"S. cerevisiae deletion strains, locus YJL157C, strain FAR1, active compounds read low",0.0957 (active)
same,normalized growth,"S. cerevisiae deletion strains, locus YJR016C, strain ILV3, active compounds read low",0.376 (active)
same,normalized growth,"S. cerevisiae deletion strains, locus YJR066W, strain TOR1 (second series), active compounds read low",0.103 (active)
same,normalized growth,"S. cerevisiae deletion strains, locus YJR066W, strain TOR1, active compounds read low",0.121 (active)
same,normalized growth,"S. cerevisiae deletion strains, locus YKL048C, strain ELM1, active compounds read low",0.119 (active)
same,normalized growth,"S. cerevisiae deletion strains, locus YKL067W, strain YNK1, active compounds read low",0.138 (active)
same,normalized growth,"S. cerevisiae deletion strains, locus YKL101W, strain HSL1, active compounds read low",0.107 (active)
same,normalized growth,"S. cerevisiae deletion strains, locus YKL193C, strain SDS22, active compounds read low",0.142 (active)
same,normalized growth,"S. cerevisiae deletion strains, locus YKL203C, strain TOR2, active compounds read low",0.101 (active)
same,normalized growth,"S. cerevisiae deletion strains, locus YLR113W, strain HOG1, active compounds read low",0.157 (active)
same,normalized growth,"S. cerevisiae deletion strains, locus YLR133W, strain CKI1, active compounds read low",0.0945 (active)
same,normalized growth,"S. cerevisiae deletion strains, locus YLR403W, strain SFP1, active compounds read low",0.000914 (active)
same,normalized growth,"S. cerevisiae deletion strains, locus YML070W, strain DAK1, active compounds read low",0.12 (active)
same,normalized growth,"S. cerevisiae deletion strains, locus YMR001C, strain CDC5, active compounds read low",0.127 (active)
same,normalized growth,"S. cerevisiae deletion strains, locus YMR205C, strain PFK2 (second series), active compounds read low",0.11 (active)
same,normalized growth,"S. cerevisiae deletion strains, locus YMR277W, strain FCP1, active compounds read low",0.124 (active)
same,normalized growth,"S. cerevisiae deletion strains, locus YNL006W, strain LST8, active compounds read low",0.0975 (active)
same,normalized growth,"S. cerevisiae deletion strains, locus YNL020C, strain ARK1, active compounds read low",0.105 (active)
same,normalized growth,"S. cerevisiae deletion strains, locus YNL161W, strain CBK1, active compounds read low",0.142 (active)
same,normalized growth,"S. cerevisiae deletion strains, locus YNL183C, strain NPR1, active compounds read low",0.118 (active)
same,normalized growth,"S. cerevisiae deletion strains, locus YNL207W, strain RIO2, active compounds read low",0.12 (active)
same,normalized growth,"S. cerevisiae deletion strains, locus YNL222W, strain SSU72, active compounds read low",0.101 (active)
same,normalized growth,"S. cerevisiae deletion strains, locus YNL307C, strain MCK1 (second series), active compounds read low",0.1 (active)
same,normalized growth,"S. cerevisiae deletion strains, locus YOL078W, strain AVO1, active compounds read low",0.164 (active)
same,normalized growth,"S. cerevisiae deletion strains, locus YOL136C, strain PFK27, active compounds read low",0.19 (active)
same,normalized growth,"S. cerevisiae deletion strains, locus YOR061W, strain CKA2, active compounds read low",0.0958 (active)
same,normalized growth,"S. cerevisiae deletion strains, locus YOR119C, strain RIO1, active compounds read low",0.123 (active)
same,normalized growth,"S. cerevisiae deletion strains, locus YOR231W, strain MKK1, active compounds read low",0.127 (active)
same,normalized growth,"S. cerevisiae deletion strains, locus YOR329C, strain SCD5, active compounds read low",0.0982 (active)
same,normalized growth,"S. cerevisiae deletion strains, locus YPL031C, strain PHO85, active compounds read low",0.102 (active)
same,normalized growth,"S. cerevisiae deletion strains, locus YPL153C, strain RAD53, active compounds read low",0.136 (active)
same,normalized growth,"S. cerevisiae deletion strains, locus YPL204W, strain HRR25, active compounds read low",0.116 (active)
same,normalized growth,"S. cerevisiae deletion strains, locus YPL209C, strain IPL1, active compounds read low",0.179 (active)
same,normalized growth,"S. cerevisiae deletion strains, locus YPL256C, strain CLN2, active compounds read low",0.174 (active)
same,normalized growth,"S. cerevisiae deletion strains, locus YPR025C, strain CCL1, active compounds read low",0.119 (active)
same,normalized growth,"S. cerevisiae deletion strains, locus YPR111W, strain DBF20, active compounds read low",0.32 (active)
same,normalized growth,"S. cerevisiae deletion strains, strain NNK1, active compounds read low",0.93
same,normalized growth,"S. cerevisiae deletion strains, strain TSCII, active compounds read low",0.106 (active)
